Data from PubChem BioAssay (Tox21).
Results filed as inconclusive are left out. Activity calls are given as the source filed them. Unless noted, calls follow the shape of the dose curve; as a rule, active = well fitted curve in the direction sought with a large enough effect in the repeat runs; inconclusive = weak or mixed curves; inactive = no such curve, though single readings can be large; an effect the other way counts as inactive or inconclusive.

Experiments:
[1] = target: Progesterone receptor (Homo sapiens) (UniProt P06401); experiment: qHTS assay to identify small molecule antagonists of the progesterone receptor (PR) signaling pathway (AID 1346795; active = well fitted inhibition curve with a large enough effect in the signal ratio in the repeat runs, not every such curve was filed as active; the % refers to the signal ratio; also: potency is read from the fitted curve at half-maximal effect)
Chain of Progesterone receptor (Homo sapiens) (P06401 whole entry, looked up): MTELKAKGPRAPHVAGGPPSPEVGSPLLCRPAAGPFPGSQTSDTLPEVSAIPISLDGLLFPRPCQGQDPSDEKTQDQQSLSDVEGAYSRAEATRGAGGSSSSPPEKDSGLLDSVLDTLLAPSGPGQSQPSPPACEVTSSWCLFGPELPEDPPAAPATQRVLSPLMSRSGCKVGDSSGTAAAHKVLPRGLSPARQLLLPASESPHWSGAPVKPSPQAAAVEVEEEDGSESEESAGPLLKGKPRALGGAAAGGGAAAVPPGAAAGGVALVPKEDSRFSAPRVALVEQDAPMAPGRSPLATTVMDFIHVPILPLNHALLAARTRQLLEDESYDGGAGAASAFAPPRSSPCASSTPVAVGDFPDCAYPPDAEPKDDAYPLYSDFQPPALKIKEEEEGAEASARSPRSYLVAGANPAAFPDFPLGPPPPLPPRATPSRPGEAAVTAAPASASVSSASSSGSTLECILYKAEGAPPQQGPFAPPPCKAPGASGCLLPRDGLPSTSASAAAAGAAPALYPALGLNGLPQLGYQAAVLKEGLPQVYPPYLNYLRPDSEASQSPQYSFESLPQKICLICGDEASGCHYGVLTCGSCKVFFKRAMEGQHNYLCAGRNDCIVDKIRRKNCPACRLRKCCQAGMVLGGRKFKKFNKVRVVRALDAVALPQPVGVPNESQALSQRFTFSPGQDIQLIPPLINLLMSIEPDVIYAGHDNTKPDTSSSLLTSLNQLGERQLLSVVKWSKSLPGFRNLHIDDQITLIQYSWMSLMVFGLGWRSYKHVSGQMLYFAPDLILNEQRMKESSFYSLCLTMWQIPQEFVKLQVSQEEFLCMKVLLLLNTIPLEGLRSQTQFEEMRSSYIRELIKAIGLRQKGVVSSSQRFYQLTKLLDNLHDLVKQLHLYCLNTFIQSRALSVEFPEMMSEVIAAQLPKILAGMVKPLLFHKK
In short: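 After 6 hr plating at 37C in 2% stripped-serum medium, PR-UAS-bla HEK293T cells got compounds, then 1 nM R5020. Sixteen hours later, LiveBLAzer substrate was applied for 2 hr at room temperature and fluorescence was recorded.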

[2] = qHTS assay to identify small molecule antagonists of the progesterone receptor (PR) signaling pathway - cell viability counter screen (AID 1346798); also: series mostly up to about 92 µM; nearly all actives have a fitted effect of over 50% in size
In short: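 Viability was determined by ATP-based luminescence (CellTiter-Glo) in PR-UAS-bla HEK293T cells cultured in 2% charcoal-stripped serum and incubated 16 hr with compounds under R5020 stimulation.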

[3] = qHTS assay to identify small molecule antagonists of the TGF-beta/Smad signaling pathway - cell viability counter screen (AID 1346824); also: nearly all actives have a fitted effect of over 50% in size
In short: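 SBE-bla HEK 293T cells were plated overnight at 37 C, then given compounds in DMSO plus TGF-beta1 (added as 0.25 ng/mL solution) for 5 hr. After the bla read, CellTiter-Glo was added to the same wells and luminescence read after 30 min at room temperature.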

[4] = qHTS assay to identify small molecule agonists of the TGF-beta/Smad signaling pathway - cell viability counter screen (AID 1346829); also: top concentration of the series differs between compounds; nearly all actives have a fitted effect of over 45% in size
In short: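 Luminescence from CellTiter-Glo, read after a 30 min room-temperature incubation, gives cell viability of SBE-bla HEK 293T cells treated 5 hr with compounds at 37 C.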

[5] = qHTS assay to identify small molecule agonists of the TGF-beta/Smad signaling pathway (AID 1346859; active = well fitted activation curve with a large enough effect in the signal ratio in the repeat runs, not every such curve was filed as active; the % refers to the signal ratio; also: series mostly up to about 77 µM)
In short: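 Dual-wavelength fluorescence (460/530 nm emission) quantified beta-lactamase expression under the Smad binding element in HEK 293T cells following 5 hr compound treatment at 37 C.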

[6] = target: Thyrotropin-releasing hormone receptor (Homo sapiens) (UniProt P34981); experiment: qHTS assay to identify small molecule antagonists of the thyrotropin-releasing hormone receptor (TRHR) signaling pathway (AID 1346877; active = well fitted inhibition curve with a large enough effect in the repeat runs, not every such curve was filed as active; also: series mostly up to about 51 µM)
Chain of Thyrotropin-releasing hormone receptor (Homo sapiens) (P34981 whole entry, looked up): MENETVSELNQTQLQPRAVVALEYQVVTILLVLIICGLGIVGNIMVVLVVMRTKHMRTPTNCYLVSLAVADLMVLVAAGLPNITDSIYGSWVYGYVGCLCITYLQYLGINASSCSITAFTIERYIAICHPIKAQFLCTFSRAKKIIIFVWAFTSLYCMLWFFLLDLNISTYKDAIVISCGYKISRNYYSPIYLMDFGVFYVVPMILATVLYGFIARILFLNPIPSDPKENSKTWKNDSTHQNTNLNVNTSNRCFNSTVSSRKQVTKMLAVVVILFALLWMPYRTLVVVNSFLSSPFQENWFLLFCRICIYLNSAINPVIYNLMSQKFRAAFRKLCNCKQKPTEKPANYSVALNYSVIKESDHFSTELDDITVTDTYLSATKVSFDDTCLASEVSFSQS
In short: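 Antagonist mode: after a 5 min room-temperature compound exposure, cells were stimulated with 1 nM (final) TRH. Dye-loaded TRHR-HEK293 cells were used, and calcium-dependent fluorescence was followed for 3 min, with 15-point titrations run in triplicate.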

[7] = target: Thyrotropin-releasing hormone receptor (Homo sapiens) (UniProt P34981); experiment: qHTS assay to identify small molecule agonists of the thyrotropin-releasing hormone receptor (TRHR) signaling pathway (AID 1346891; calls by dose curve;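 also: HEK293 cells expressing TRHR with calcium dye readout; series mostly up to about 58 µM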)
In short: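 Kinetic fluorescence (3 min, 1 s intervals) reported intracellular calcium after compound transfer onto TRHR-Hek293 cells pre-loaded with dye for 2 h at 37 °C.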

[8] = Human pregnane X receptor (PXR) small molecule agonists, qHTS cell viability counter screen (AID 1346977); also: nearly all actives have a fitted effect of over 50% in size; also: potency is read from the fitted curve at half-maximal effect
In short: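 HepG2 cells stably carrying the PXR-Luc reporter are cultured with 5% charcoal-stripped FBS and treated with compounds for 24hr. CellTiter-Fluor is added at 23hr and fluorescence is read after 1hr.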

[9] = qHTS assay to identify small molecule agonists of the progesterone receptor (PR) signaling pathway - cell viability counter screen (AID 1346799; calls by dose curve; also: nearly all actives have a fitted effect of over 45% in size)
In short: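 Viability was scored by ATP luminescence (CellTiter-Glo, 30 min, room temperature) in the same wells used for the reporter readout, after 16 hr compound exposure of PR-UAS-bla HEK293T cells.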

[10] = target: Progesterone receptor (Homo sapiens) (UniProt P06401); experiment: qHTS assay to identify small molecule agonists of the progesterone receptor (PR) signaling pathway (AID 1346784; calls by dose curve; also: nearly all actives have a fitted effect of over 30% in size)
In short: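 The screen uses PR-UAS-bla HEK 293T cells in charcoal-stripped serum (2%). Compounds are applied for 16 hr at 37C after a 6 hr pre-incubation, and reporter activity is detected with a FRET beta-lactamase substrate after 2 hr at room temperature.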
% is scaled to controls: 0 for no effect and ±100 for the full control effect.

Cc1cc(O)c2c(O)c3c(O)cccc3cc2c1
inactive: Potency [1] | Potency [2] | outcome [3] | outcome [4] | outcome [5] | outcome [6] | Potency [7] | Potency [8]

Nc1nc(Cl)nc2c1ncn2[C@@H]1O[C@H](CO)[C@@H](O)[C@@H]1F
inactive: Potency [1] | Potency [2] | outcome [3] | outcome [4] | outcome [5] | outcome [6] | Potency [7]

CCCCC(CC)COC(=O)COc1ccc(Cl)cc1C (stereo not drawn)
inactive: Potency [1] | Potency [2] | Potency [9] | outcome [3] | outcome [5] | Potency [8]

CCCCCCOC(=O)C(C)C
inactive: Potency [1] | Potency [2] | Potency [9] | outcome [3] | outcome [4] | outcome [5] | outcome [6] | Potency [7] | Potency [8]

COC(=O)CC(=O)C(C)(C)C
inactive: Potency [10] | outcome [3] | outcome [5] | Potency [8]

CC(C)(CCl)c1ccccc1
inactive: Potency [1] | Potency [2] | Potency [9] | outcome [3] | outcome [4] | outcome [5] | outcome [6] | Potency [7] | Potency [8]

CC(C)OCC1CO1 (stereo not drawn)
inactive: Potency [10] | outcome [3] | outcome [5] | outcome [6] | Potency [7] | Potency [8]

CC1=C(C=O)C(C)(C)CCC1
inactive: Potency [1] | Potency [2] | Potency [9] | outcome [3] | outcome [4] | outcome [5] | outcome [6] | Potency [7]

COCCOC
inactive: Potency [1] | Potency [2] | outcome [3] | outcome [5] | outcome [6] | Potency [7]

Oc1cc(O)c(Cl)cc1Cl
active: Potency [1] 49.7 µM
inactive: Potency [2] | outcome [3] | outcome [4] | outcome [5] | Potency [8]

CC(C)CCCCCCOC(=O)CCCCC(=O)OCCCCCCC(C)C
inactive: Potency [1] | Potency [2] | Potency [9] | outcome [3] | outcome [4] | outcome [5] | Potency [8]

O=C(C(=O)c1ccccc1)c1ccccc1
inactive: Potency [1] | Potency [2] | Potency [9] | outcome [3] | outcome [4] | outcome [5] | outcome [6] | Potency [7] | Potency [8]

NC(=O)N(O)[C@@H]1COc2cc(OCc3ccccc3)ccc21
active: Potency [1] 13.7 µM
inactive: outcome [3] | outcome [4] | outcome [5]

COc1cc2[nH]c(=O)[nH]c(=O)c2cc1OC
inactive: Potency [1] | Potency [2] | Potency [9] | outcome [3] | outcome [4] | outcome [5] | outcome [6] | Potency [7] | Potency [8]

COC(=O)c1cc(S(N)(=O)=O)ccc1OC
inactive: Potency [1] | Potency [2] | outcome [3] | outcome [4] | outcome [5] | Potency [8]

Nc1ccc(S(=O)(=O)O)c(N)c1
inactive: Potency [1] | Potency [2] | Potency [9] | outcome [3] | outcome [4] | outcome [5] | Potency [8]

CCCCCCCCCCCC[N+](C)(C)CCCS(=O)(=O)[O-]
inactive: Potency [1] | Potency [2] | outcome [3] | outcome [4] | outcome [5] | outcome [6] | Potency [7]

COCC(O)CO (stereo not drawn)
inactive: Potency [1] | Potency [2] | outcome [3] | outcome [5] | outcome [6] | Potency [7] | Potency [8]

c1cnc2c(n1)CCCC2
inactive: Potency [1] | Potency [2] | Potency [9] | outcome [3] | outcome [4] | outcome [5] | outcome [6] | Potency [7] | Potency [8]

CC(=O)[C@H]1CC[C@H]2[C@@H]3C=CC4=CC(=O)CC[C@@]4(C)[C@@H]3CC[C@]12C
inactive: Potency [1] | Potency [9] | outcome [3] | outcome [4] | outcome [5] | outcome [6] | Potency [7] | Potency [8]

COc1cc2c(N3CCN(C(=O)Nc4ccc(OC(C)C)cc4)CC3)ncnc2cc1OCCCN1CCCCC1
active: Potency [8] 23.7 µM
inactive: Potency [1] | Potency [2] | Potency [9] | outcome [3] | outcome [4] | outcome [5] | outcome [6] | Potency [7]

CC#N
inactive: Potency [1] | Potency [2] | Potency [9] | outcome [3] | outcome [5] | outcome [6] | Potency [7] | Potency [8]

C=CC(C)(O)CCCC(C)CCCC(C)CCCC(C)C (stereo not drawn)
inactive: Potency [1] | Potency [2] | outcome [3] | outcome [4] | outcome [5] | outcome [6] | Potency [7] | Potency [8]

CCCCCCCC/C=C\CCCCCCCC(=O)OC(CO)CO
inactive: Potency [1] | Potency [2] | Potency [9] | outcome [3] | outcome [4] | outcome [5] | outcome [6] | Potency [7] | Potency [8]

CCCCCC=CCC=CCCCCCCCC(=O)OCC
inactive: Potency [1] | Potency [2] | Potency [9] | outcome [3] | outcome [4] | outcome [5] | outcome [6] | Potency [7] | Potency [8]

CCN(CC)CCNC(=O)c1ccc(NC(C)=O)cc1
inactive: Potency [1] | Potency [2] | Potency [9] | outcome [3] | outcome [5] | outcome [6] | Potency [7] | Potency [8]

O=C(NCCCN1CCOCC1)c1ccc(Cl)cc1
inactive: Potency [1] | Potency [2] | outcome [3] | outcome [4] | outcome [5] | Potency [8]

NC(=O)Nc1ccc(Cl)cc1
inactive: Potency [1] | Potency [2] | Potency [9] | outcome [3] | outcome [4] | outcome [5] | Potency [8]

CCCCCCCCCCCCCCCCBr
inactive: activity change, negative = inhibition [1] -0.513% [at 18.9 µM] | activity change, negative = cytotoxicity [2] 0.653% [at 18.9 µM] | viability change, negative = cytotoxic [3] -3.09% [at 15.8 µM] | activity change, negative = cytotoxicity [4] -1.12% [at 15.8 µM] | activation [5] -2.16% [at 15.8 µM] | activity change, negative = cytotoxicity [8] -1.37% [at 19 µM]

Cc1cc(O)c(C(C)C)cc1Cl
inactive: Potency [1] | Potency [2] | Potency [9] | outcome [3] | outcome [4] | outcome [5] | outcome [6] | Potency [7] | Potency [8]

COCc1c(C(C)C)nc(C(C)C)c(/C=C/[C@@H](O)C[C@@H](O)CC(=O)O)c1-c1ccc(F)cc1
inactive: Potency [10] | outcome [3] | outcome [5]

C=CCOC(=O)/C=C\C(=O)OCC=C
inactive: Potency [1] | Potency [2] | Potency [9] | outcome [3] | outcome [4] | outcome [5] | outcome [6] | Potency [7] | Potency [8]
